The record followed here is PubChem BioAssay (NCI).

Values joined by “and” are separate entries in the source; they are usually repeats but may differ in a detail not shown here. Equal values may be shown once. About 83,000 compounds went through this panel and 20% of them were active in at least one assay; those are over-represented in the sample as a whole.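 The test compound was applied at a single concentration to cells in 96-well plates for 48 hours, and percent growth was recorded.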 Values without a mark were called inactive. Active and inactive are the calls of the source. The calls were made as follows: active = growth percent below 10; inactive = the rest.

Experiment in all cases: NCI-60 one-dose screen, 48 h (100 = growth as untreated, 0 = no growth, -100 = all killed)
Holding throughout (conditions): 10 µM unless noted

Test [1] relates to DU-145 prostate.
For test [2], the system named is K-562 leukemia.
Test [3] relates to MALME-3M melanoma.
Test [4] deals with MDA-MB-231 breast.
Test [5] deals with RXF 393 renal.
Test [6] deals with SF-268 CNS.
Test [7] relates to SF-295 CNS.
Test [8] has as its system SF-539 CNS.
Test [9] has as its system UACC-257 melanoma.
Test [10] has as its system M14 melanoma.

Regarding `N#CC1=C(c2cccs2)Nc2c(c(-c3ccccc3)nn2-c2ccccc2)C12C(=O)Nc1ccc(Cl)cc12` (stereo not given), the growth is 50.5% in [1]; 11.1% in [2]; 76.3% in [3]; 21.5% in test [4]; -11.4% (active) in test [5]; 23.2% in test [6]. Moreover, the growth in test [7] was 12.9%; in [8] it was 20.5%; in test [9], 63.5%; in test [10], 16.5%.
Consider `C=CCn1c(O)c(N=Nc2nc(-c3cc4ccccc4oc3=O)cs2)c2ccccc21`, for which the growth in [1] was 74.1%; in test [2], 107%; in test [3], 104%; in [4], -24.9% (active); in test [5] it was -4.94% (active); in test [6], 42.1%. Also, the growth in [7] is 54.6%; in [8] it was 83.7%; in test [9] it was 101%; in test [10], 70.9%.
Turning to `N#Cc1c(-c2ccc(F)cc2)nc(SCc2ccccc2)nc1N1CCNCC1`, the growth was -79.8% (active) in test [1]; -22% (active) in [2]; -97.3% (active) in test [3]; -98.5% (active) in test [4]; -94.8% (active) in [5]; -31.2% (active) in [6]. The growth was -83% (active) in test [7], -99.4% (active) in [8], -93.2% (active) in test [9] and -90.2% (active) in test [10].
Regarding `O=C(CSc1nc2sc3c(c2c(=O)n1-c1ccc(Cl)cc1)CCCC3)NNC(=O)c1ccc(Br)cc1`, the growth in [1] was 97.4%; in test [2], 55.5%; in [3], 69.2%; in test [4] it was 25.6%; in [5] it was 76%; in test [6] it was 84.9%. The growth is 84.1% in test [7], -29.5% (active) in test [8], 98.6% in test [9] and 71.9% in test [10].
In the case of `O=C1N/C(=N\c2nccs2)S/C1=C\c1ccc([N+](=O)[O-])cc1`, the growth in [1] is 39.9%; in test [2] it was 13.3%; in [3], 28.4%; in [4], 10.8%; in test [5], 8.41% (active); in test [6], 19.9%. Moreover, the growth in [7] is 15%; in test [8] it was 4.72% (active); in [9] it was 8.51% (active); in [10], 5.66% (active).
For `CCOC(=O)c1ccc(NC(=S)NC(=O)c2ccc(NC(=O)C(C)C)cc2OC)cc1`, the growth is 78.2% in test [1]; 10.7% in test [2]; 3.16% (active) in test [3]; 47.2% in [4]; 74.2% in test [5]; 68.1% in [6]. In addition, the growth in [7] was 36.8%; in [8] it was 79.6%; in [9], 42%; in test [10], 34.1%.
In the case of `CC1(C)CC(=O)C2=C(C1)OC(N)=C(c1nc3ccccc3[nH]1)C2c1ccc(Cl)cc1` (stereo not given), the growth in test [1] is 74% and 99.8%; in test [2] it was 61.5% and 104%; in test [3] it was 41.8% and 97.3%; in test [4], 79.1% and 105%; in test [5], 55% and 106%; in test [6] it was 67.8% and 102%. Moreover, the growth was 22.9% and 103% in test [7]; 29.3% and 106% in test [8]; 97.4% and 109% in test [9]; 85.6% and 118% in [10].
On to `O=C(c1ccc(Cl)cc1)C1[C@H](c2ccccc2Cl)[C@@H](c2ccccc2)NC12C(=O)Nc1ccc(Br)cc12` (stereo not given in full), for which the growth in test [1] was -34.7% (active); in test [2], -43.2% (active); in test [3], -64.2% (active); in test [4], -95.4% (active); in test [5], -93.5% (active); in test [6] it was -45.1% (active). Moreover, the growth in test [7] was -88.1% (active); in test [8], -85.2% (active); in test [9], -30.7% (active); in test [10], -88.5% (active).
On to `CCCn1c(NC(=O)c2cccc(C(N)=O)c2)nc2ccc(CN3CCCCC3)cc21`, for which the growth in test [1] is 87.1%; in test [2], 85.8%; in test [3], 92.4%; in test [4], 126%; in test [5], 46.4%; in test [6], 107%. Further, the growth in test [7] was 106%; in [8], 106%; in [9] it was 121%; in [10], -6.41% (active).
With `c1n[nH]cc1-c1nc2ccc3[nH]ncc3c2c2c1CC1(CC2)COC1`, the growth was 62.7% in [1]; 33.9% in [2]; 29% in [3]; 69.5% in test [4]; -2.43% (active) in [5]; 63.6% in test [6]. Also, the growth in test [7] is 104%; in test [8], 26.6%; in test [9], 66.4%; in [10], 31.9%.
As for `O=C(c1ccc(O)cc1)C1[C@H](c2ccccc2Br)[C@@H](c2ccccc2)NC12C(=O)Nc1ccccc12` (stereo not given in full), the growth in [1] was 63.1%; in test [2], 29.4%; in test [3], 71.6%; in test [4] it was 41%; in [5] it was 20.8%; in test [6], 49.1%. For the same molecule, the growth in test [7] is 27.9%; in [8] it was 55%; in test [9] it was 45.8%; in test [10] it was 58.6%.
With `O=C(CSc1nc2sc3c(c2c(=O)n1-c1ccc(Cl)cc1)CCCC3)N/N=C/C=C/c1ccccc1`, the growth in [1] is 26.7%; in test [2] it was 19.4%; in [3], -97% (active); in [4] it was -69.4% (active); in test [5], -67.1% (active); in test [6], 55.1%. The growth in test [7] is 12%; in test [8], -35.2% (active); in test [9], 1.05% (active); in [10] it was -65.9% (active).
